Structures are written as SMILES. The whole screen tested about 16,000 compounds, of which about 5,800 (36%) were called active. Inconclusive results (about 23%) are left out. The call rests on the fitted dose curve; in most records, active means well fitted curve in the direction sought with a large enough effect; inconclusive means small, poorly fitted or top-dose-only effect, or effect the other way; inactive means no such curve, though single readings can be large or run the other way. The list shows a part of the results.
On the % scale 0 is the no-effect control and ±100 the full control effect.

Cytochrome P450 2C19 (Homo sapiens), sequence (P33261 whole entry, looked up): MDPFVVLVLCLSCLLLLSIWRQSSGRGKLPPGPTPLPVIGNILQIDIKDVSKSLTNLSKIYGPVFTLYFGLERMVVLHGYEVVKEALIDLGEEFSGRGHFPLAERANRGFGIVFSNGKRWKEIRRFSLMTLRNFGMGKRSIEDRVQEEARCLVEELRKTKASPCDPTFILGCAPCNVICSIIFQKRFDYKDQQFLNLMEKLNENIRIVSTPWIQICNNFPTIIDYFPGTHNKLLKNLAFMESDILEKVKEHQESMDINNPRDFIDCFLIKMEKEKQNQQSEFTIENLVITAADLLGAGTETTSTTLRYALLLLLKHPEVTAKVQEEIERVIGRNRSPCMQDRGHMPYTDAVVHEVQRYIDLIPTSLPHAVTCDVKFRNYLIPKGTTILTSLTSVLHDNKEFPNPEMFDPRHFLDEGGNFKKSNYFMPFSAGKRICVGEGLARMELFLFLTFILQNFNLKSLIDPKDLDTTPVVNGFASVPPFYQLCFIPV

The assay addresses Cytochrome P450 2C19 (Homo sapiens) (UniProt P33261). Put plainly: Cytochrome panel assay with activity outcomes. To be noted: recombinant CYP, pro-luciferin dealkylation, luminescence, p450-cyp2c19; series mostly up to 57.1 µM.
On to `OC[C@@H](O)CN1CCN(c2ccccc2)CC1`, for which the activity, negative = inhibition is 39.7% [at 25.6 µM] (inactive). Take `NS(=O)(=O)c1cccc2c1c([N+](=O)[O-])cc1nc(O)c(O)nc12`: the AC50 entry was “inactive”.

As to `COc1cccc(/C=N/n2c(=S)n(C)c3cc(C)c(C)cc32)c1OC`, the AC50 was 2.24 µM (active). In the case of `Cc1cc(NC(=O)Nc2ccc(F)cc2)no1`, the AC50 was 14.1 µM (active). Regarding `Cc1nc(NS(=O)(=O)c2ccccc2C)c2c3c(sc2n1)CCC3`, the concentration at half-maximal activity (AC50) was 8.91 µM (active). For the compound `CC(C)Cn1c(C(C)C)nc([N+](=O)[O-])c1S(=O)(=O)c1ccc(F)cc1`, the AC50 is 5.01 µM (active). The same measure, in the same setting: under `N#Cc1cccc(NC(=O)N2CC3(CCN(C(=O)c4cnccn4)CC3)C2)c1` stands “inactive”; under `COc1cccc(-c2nc(N(C)Cc3ccco3)c3ccccc3n2)c1`, 20 µM (active). On to `CCN(CC)CCOC(=O)c1ccc(N)cc1`, for which the AC50 result was “inactive”. Regarding `CC1CC2=C(NC(=S)NC2c2ccc(F)cc2)/C(=C/c2ccc(F)cc2)C1` (stereo not drawn), the AC50 is 3.55 µM (active). Same read-out and setting: under `O=C1c2ccccc2C(=O)N1CCCCN(C(=O)c1cccc([N+](=O)[O-])c1)c1ccc(Cl)cc1` stands 3.16 µM (active). In the case of `CCN(CC)CCN1C(=O)c2cccc3cc(N)cc(c23)C1=O`, the activity, negative = inhibition is 44.4% [at 11.4 µM] (inactive). Same read-out and setting: under `C=C1C=C(Br)C2(OCCCO2)[C@H]2OC12` (stereo partly drawn) stands 18% [at 11.4 µM] (inactive). Take `O=C(Oc1ccccc1)N1CCC2(CCCN(c3cccc(-c4ccccc4)c3)C2)CC1`: the AC50 entry is “inactive”.

In the case of `CC(=O)N1CCC2(CC1)CN(C(=O)Nc1cccc(C#N)c1)C2`, the AC50 result was “inactive”. Turning to `Cc1nnc(S(=O)(=O)c2ccc(N=Nc3c(N)nc(N)nc3N)cc2)s1`, the activity, negative = inhibition is 32.1% [at 11.4 µM] (inactive).

In the case of `O=C(CCCCC(=O)Nc1c(I)cc(I)c(C(=O)O)c1I)Nc1c(I)cc(I)c(C(=O)O)c1I`, the activity, negative = inhibition was 2.67% [at 25.6 µM] (inactive).

For `COc1cc(C=O)ccc1OCCCOc1ccccc1C(=O)O`, the AC50 (usually the concentration giving half of the maximal activity seen) is “inactive”. Turning to `O=c1cnc2cnc(Oc3cccc(Cl)c3)nc2n1C1CC1`, the AC50 was 15.8 µM (active). On the same count and under the same terms, under `FC(F)(F)c1ccccc1-c1ccc2ncnc(NCc3cccnc3)c2c1` stands 0.00794 µM (active); under `CCCCN(C)C(=O)c1coc(=O)c2ccccc12`, “inactive”; under `O=S(=O)(NCc1cc(-c2ccccc2)no1)c1ccc(Cl)cc1`, 0.708 µM (active).

With `Oc1c(Cl)cc(CN(Cc2cc(Cl)c(O)c(Cl)c2)C2CCCCC2)cc1Cl`, the activity, negative = inhibition is -4.32% [at 11.4 µM] (inactive).

Regarding `COc1ccc(CCNC(=O)CCN2C(=O)C(C)Oc3ccc(C)cc32)cc1OC` (stereo not drawn), the AC50 was 20 µM (active). On the same count and under the same terms, under `COc1ccc(OC(=O)c2ccncc2)cc1` stands 1.41 µM (active); under `Cc1ccc(NC(=O)NNC(=O)Cn2nc(-c3ccccc3)c(-c3ccccc3)c(C#N)c2=O)cc1`, 17.8 µM (active). Take `COc1ccc(/C(O)=C2\C(=O)C(=O)N(c3cc(C)on3)C2c2ccc(OC)c(OC)c2)cc1OC` (stereo not drawn): the AC50 entry is “inactive”. As for `O=C(COc1ccccc1)Nc1cc(C(F)(F)F)ccc1N1CCCC1`, the AC50 is 5.01 µM (active).

For `CCOC(=O)/C(C#N)=C\N(C)C`, the AC50 entry is “inactive”. For `CCCCCCCCCCCCC(=O)N1CCCC[C@H]1CNC(=O)[C@@H](N)CCCCN`, the AC50 is 7.94 µM (active). For the compound `CCNC(=S)NNC(=O)c1cc(C2CC2)nc2ccccc12`, the AC50 is 28.2 µM (active).

On to `COc1cc(CC(=O)O)c(C(C)=O)cc1OC`, for which the AC50 result was “inactive”.

In the case of `C[C@@]1(C(=O)O)CCC[C@@H]1C(=O)O`, the activity, negative = inhibition was 40% [at 11.4 µM] (inactive).

Take `Cc1nc2cnc(Oc3ccccc3)nc2n(-c2ccccc2)c1=O`: the AC50 entry was “inactive”. Same read-out and setting: under `COc1ccc(C(=O)N2CCC3(CCN(C)CC3)CC2)cc1` stands “inactive”.

Consider `CC1=NN(c2ccc(S(=O)(=O)O)cc2)C(=O)/C1=C\c1ccc(Cl)cc1`, for which the activity, negative = inhibition was -11.1% [at 11.4 µM] (inactive).

On to `c1ccc(Nc2nc(-c3ccc4c(c3)OCO4)nc3ccccc23)cc1`, for which the AC50 was 3.16 µM (active). With `COc1ccc2c(OC)c3ccoc3nc2c1OC`, the AC50 entry is “inactive”.

Take `COc1cc(/C=N/NC(N)=O)c(Br)cc1OCC(=O)Nc1ccccc1C`: the AC50 was 11.2 µM (active). On the same count and under the same terms, under `COc1cccc2c1C(=O)c1c(O)c3c(c(O)c1C2=O)C[C@](O)(C(=O)CO)C[C@H]3O[C@@H]1C[C@H](N)[C@H](O)[C@H](C)O1` stands “inactive”. Still for that read-out and setting: under `CCCCOc1cc(C(=O)NCCN(CC)CC)c2ccccc2n1` stands “inactive”; under `Cc1cccc(Nc2ccccc2C(=O)O)c1C`, “inactive”; under `O=S(Cc1cc(Oc2ccccc2)nc(-c2ccccc2)n1)c1ccccc1` (stereo not drawn), 2.82 µM (active). The same measure, in the same setting: under `COC(Cc1nnc(SC)n1-c1ccccc1)OC` stands “inactive”; under `Nc1c2c(=O)oc(-c3ccccc3)cc2nn1-c1ccccc1`, 14.1 µM (active). For `CC1(C)[C@@H]2CC[C@@]1(CS(=O)(=O)Nc1ccccc1)C(=O)C2`, the AC50 is 2 µM (active). Still for that read-out and setting: under `CN(C)CCCN1CC(C(=O)O)CC1=O` (stereo not drawn) stands “inactive”.

On to `Cc1ncc([N+](=O)[O-])n1CCO`, for which the activity, negative = inhibition is 5.25% [at 25.6 µM] (inactive).

`CCCC/C=C/C(NC(=O)Oc1cccc(C(F)(F)F)c1)c1ccccc1` (stereo not drawn): the half-maximal activity concentration (AC50) is 3.16 µM (active). As to `CCC(CC)C(=O)NCc1ccc2c(c1)cc(C)n2C`, the AC50 is 14.1 µM (active).

On to `O=C1[C@H]2[C@H]3[C@H](O)[C@H](O)C/C(=N/OC[C@@H](O)COCc4ccco4)[C@H]3CC[C@@H]2C(=O)N1C[C@@H]1CCCO1`, for which the activity, negative = inhibition is -12.6% [at 11.4 µM] (inactive).

In the case of `COc1ccc2[nH]cc(CCNc3ncncc3-c3ccccc3OC)c2c1`, the AC50 is 0.0794 µM (active). As for `CN[C@@H]1[C@H](O[C@H]2[C@@H](O[C@@H]3[C@@H](O)[C@@H](O)[C@@H](N=C(N)N)[C@@H](O)[C@@H]3N=C(N)N)O[C@@H](C)[C@]2(O)CO)O[C@H](CO)[C@@H](O)[C@@H]1O`, the AC50 entry was “inactive”. Consider `O=C(/C=C/c1ccc(Cl)cc1)NCCSc1ccccc1`, for which the AC50 was 1.78 µM (active). As to `CCc1cc2cc(C)c(C)cc2nc1SCC(=O)NNC(=O)c1ccco1`, the AC50 result is “inactive”.

As to `COc1ccc(C(=O)N2CCC3(CC2)CCN(c2ccncc2)CC3)cc1`, the AC50 entry was “inactive”. As for `Cc1cc(/C=N/n2cnnc2)c(C)n1-c1ccc(OCc2ccccc2F)cc1`, the AC50 is 2 µM (active).

Turning to `COc1cccc(Cn2c(=O)c(CCc3ccccc3)nc3cnc(N(C)C)nc32)c1`, the AC50 is 0.794 µM (active). For `O=C(O)CSc1cc(-c2ccccc2)nc2ccccc12`, the activity, negative = inhibition was 1.28% [at 11.4 µM] (inactive). Regarding `NC[C@@H]1O[C@H](c2ccccc2)Cc2c1ccc(O)c2O`, the AC50 was 1 µM (active). Same read-out and setting: under `Cc1noc(C)c1C(=O)N1CCC2(CCCN(c3ccncc3)C2)CC1` stands “inactive”. On the same count and under the same terms, under `Cc1ccc(-n2c(C)cc(C(=S)N3CCOCC3)c2C)cc1C` stands 0.891 µM (active); under `CN(C)CC(O)COc1cccc(OCC(O)CN(C)C)c1` (stereo not drawn), “inactive”.

In the case of `NC(=O)C1(N2CCCCC2)CCN(C(=S)Nc2ccc(Cl)cc2)CC1`, the AC50 is 3.16 µM (active). For the compound `O=c1/c(=C\c2ccc(O)cc2)sc2n1C(c1ccccc1)C(c1ccccc1)=NN=2` (stereo not drawn), the half-maximal activity concentration (AC50) was 1.58 µM (active). On to `Nc1nc(-c2ccc3ccccc3c2)cc(-c2cc(-c3ccc4ccccc4c3)nc(N)n2)n1`, for which the activity, negative = inhibition was 10.1% [at 11.4 µM] (inactive). `NC(=O)c1ccc([N+](=O)[O-])cc1SCc1ccccc1`: the concentration at half-maximal activity (AC50) is 10 µM (active).

In the case of `Cc1ccc(C)c(Cn2c(C(=O)OC(C)C)cc3c2ccn3C)c1`, the AC50 is 1.78 µM (active). Turning to `CCOc1ccc2[nH]c(=O)c(CN(CCc3ccccc3)C(=O)N3CCCC3)cc2c1`, the AC50 was 20 µM (active). For `Cc1cc(N)c2ccccc2[n+]1CCCCCCCCCC[n+]1c(C)cc(N)c2ccccc21`, the AC50 entry is “inactive”. With `COc1ccc(-n2c(=O)c(-c3ccc(Cl)cc3)nc3cncnc32)cc1`, the AC50 entry was “inactive”. On to `Clc1ccc2c(NCCNC3CCCCC3)ccnc2c1`, for which the activity, negative = inhibition is 41% [at 11.4 µM] (inactive). For `CO[C@@H]1/C=C\CC(=O)N[C@@H](C)C(=O)OC[C@@H](OC)[C@H](C)CCCC(=O)OC[C@H]1C`, the activity, negative = inhibition was -3.19% [at 11.4 µM] (inactive). As for `COc1ccc(Oc2nc(C)cc(C)c2S(=O)(=O)c2ccc(C)cc2)cc1`, the concentration at half-maximal activity (AC50) was 14.1 µM (active).

For the compound `Cc1ccc(-c2nnc(-c3ccc4ccccc4c3)o2)cc1`, the activity, negative = inhibition is 10.3% [at 11.4 µM] (inactive). With `COCCNc1nc(SCc2ccccc2)nc2sc3c(c12)CCC3`, the AC50 is 4.47 µM (active). Still for that read-out and setting: under `Cc1nc2cnc(N3CCNCC3)nc2n(Cc2cccs2)c1=O` stands “inactive”. `COc1ccc(N2C(=O)c3ccccc3NC2c2ccc(OC)c(CSc3ccccn3)c2)cc1` (stereo not drawn): the AC50 was 0.891 µM (active). On to `CN1CCN(c2ncc3nc(-c4cccc(C#N)c4)c(=O)n(C)c3n2)CC1`, for which the AC50 entry is “inactive”. Still for that read-out and setting: under `Cc1noc2ncnc(Oc3ccc4ccccc4c3)c12` stands 7.08 µM (active). Take `O=C(CCc1nc2ccccc2c(=O)[nH]1)OCC(=O)N1CCN(S(=O)(=O)c2ccccc2)CC1`: the AC50 entry was “inactive”.

Consider `Cc1ccc(CNC(=O)Cn2c(=O)oc3ccccc32)o1`, for which the half-maximal activity concentration (AC50) was 3.55 µM (active). For the compound `COc1cccc(/C=N/NC(=O)c2c(-c3ccccc3)noc2C)c1`, the AC50 is 2 µM (active). Same read-out and setting: under `N=C(c1ccc2ccccc2c1)c1ccccc1Cc1ccccc1` stands 3.98 µM (active). In the case of `Cc1cc(C)cc(-n2nnnc2-c2cn(C)nc2C(F)(F)F)c1`, the AC50 is 2.51 µM (active). Regarding `CCCN=C(N)NCCC[C@H](N)C(=O)O`, the AC50 was 2 µM (active). On to `O=[N+]([O-])c1ccc(CSc2ncnc3c2ncn3[C@@H]2O[C@@H](CO)[C@@H](O)[C@H]2O)cc1`, for which the AC50 result is “inactive”. Same read-out and setting: under `c1ccc(-c2cccc(N3CC4(CCNCC4)C3)c2)cc1` stands “inactive”.

Source of the values: PubChem BioAssay AID1851 (National Center for Advancing Translational Sciences (NCATS), 2009).
